We go through four compounds from PubChem BioAssay.

The nature of experiment [1]: rapamycin-like changes in RPL19A-GFP expression – cell-based, S. cerevisiae, multiplex flow cytometry, primary screen (AID 1862; in the data active means percent of DMSO control GFP below about 86%;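 further: lower values mimic rapamycin by blocking the RPL19A rise seen in DMSO cells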). The settings on record: S. cerevisiae RPL19A-GFP strain, flow cytometry fluorescence, 3 h; at 10 µM; stronger effect = lower value. In general terms: A flow cytometer gives signals particle by particle.
The nature of experiment [2]: TOR pathway GLN3 branch reporter MEP2-GFP changes – S. cerevisiae, multiplex flow cytometry, primary screen (AID 1867;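 active means GFP response, as percent of the DMSO control, above the screen-wide mean plus 3 SD, about 139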;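 further: median GFP channel fluorescence of barcode-gated MEP2-GFP cells measured by flow cytometry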). The settings on record: S. cerevisiae MEP2-GFP strain, 3 h, at 10 µM, stronger effect = higher value, 100% means same as DMSO wells.
Experiment [3] in a line: TOR pathway RTG branch CIT2 reporter changes – S. cerevisiae, GFP fusion, multiplex flow cytometry, primary screen (AID 1870).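 Further: barcoded CIT2-GFP strain pooled with four other GFP strains with rapamycin as positive control; median GFP fluorescence per well over plate mean of DMSO wells so 100% = DMSO.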 The settings on record: S. cerevisiae CIT2-GFP expression, 3 h, at 10 µM, stronger effect = higher value.
A short description of experiment [4]: TOR pathway LAP4-GFP level changes – S. cerevisiae, multiplex flow cytometry, primary screen (AID 1873;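 active means GFP signal, as percent of the solvent control, above the screen mean plus 3 SD, about 149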). The conditions noted are these: S. cerevisiae LAP4-GFP expression, 3 h, at 10 µM, stronger effect = higher value.
The nature of experiment [5]: yeast AGP1-GFP level changes, GLN3 branch – cell-based, multiplex flow cytometry, S. cerevisiae, primary screen (AID 1887;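 active means GFP signal above the screen-wide mean plus 3 SD, that is over about 124.5% of the solvent control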;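 further: AGP1-GFP fusion strain of S. cerevisiae within a five-strain barcoded multiplex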). The conditions noted are these: 3 h, at 10 µM, stronger effect = higher value.
Experiment [6] can be described thus: reduced mouse 2C T cell binding to pMHC/ICAM-1 vesicles – MLPCN validation set, flow cytometry, LFA-1/ICAM-1 modulator project, pilot screen (AID 2523;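 active means response below a set limit, under 55% cells CD8-positive and vesicle-bound, and CD8 cells' 90th-percentile brightness under 279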;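 on vesicle binding response: mean PE anti-B7-1 fluorescence of CD8+ cells relative to row control; 100% = QL9-loaded vesicles with DMSO vehicle in the same plate row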). The conditions noted are these: 2C mouse CD8+ T cells, at 7 µM, stronger effect = lower value; double positive events: measured here: CD8+/vesicle+ event percentage.
Experiment [7] has as its target Integrin beta-1 (Homo sapiens) + Integrin alpha-4 (Homo sapiens) (UniProt P13612+P05556). The experiment can be described thus: alpha4beta1 integrin LIBS antibody binding reduction – U937 cells, HUTS-21 mAb, flow cytometry, validation set, VLA-4 allosteric modulator project, pilot screen (AID 2674;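 active means inhibition above 50%, about 3 SD of the validation set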;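 further: antibody binding induced by the VLA-4 ligand LDV present at three times its Kd; 0% = LDV ligand with antibody and no compound and 100% = antibody without LDV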). The settings on record: HUTS-21 LIBS mAb binding, at 6.7 µM, stronger effect = higher value, binding induced by LDV ligand.

Experiment [8] can be described thus: calorie-restriction mimetic ROS inhibitors, yeast – validation compound set, pilot screen (AID 2706;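 active means superoxide response below 65% of plate, a cut near 3 SD across the whole screen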;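 further: yeast exposed to compound for one week at 30 degrees C before staining; 100% = mean of all compound wells on the same plate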). The settings on record: S. cerevisiae aging, superoxide DHE fluorescence; at 10 µM; stronger effect = lower value.
Experiment [9] concerns the target Beta-adrenergic receptor kinase 1 (Homo sapiens) (UniProt P25098). In words: GRK2 binders displacing RNA aptamer, biochemical, validation, human GRK2, bead flow cytometry (AID 488806;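 active means aptamer binding inhibition above 30%, about 3 SD of noise from non-fluorescent compounds; inactive means inhibition at or below 30%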). The conditions noted are these: bead-bound GRK2, FAM-aptamer displacement, at 10 µM, stronger effect = higher value.
Experiment [10] deals with Beta-2 adrenergic receptor (Homo sapiens) (UniProt P07550). The experiment can be described thus: agonist-induced loss of surface beta2AR – cell-based, FAP fluorogen, flow cytometry, validation set, pilot screen (AID 504459;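 active means percent response above 42, roughly 3 SD of non-fluorescent test compounds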;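 further: agonist-driven loss of surface beta2AR via internalization measured by FAP dye flow cytometry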). The settings on record: Am2.2-beta2AR cells, at 10 µM, stronger effect = higher value.
Sequence of Beta-2 adrenergic receptor (Homo sapiens) (P07550 whole entry, looked up): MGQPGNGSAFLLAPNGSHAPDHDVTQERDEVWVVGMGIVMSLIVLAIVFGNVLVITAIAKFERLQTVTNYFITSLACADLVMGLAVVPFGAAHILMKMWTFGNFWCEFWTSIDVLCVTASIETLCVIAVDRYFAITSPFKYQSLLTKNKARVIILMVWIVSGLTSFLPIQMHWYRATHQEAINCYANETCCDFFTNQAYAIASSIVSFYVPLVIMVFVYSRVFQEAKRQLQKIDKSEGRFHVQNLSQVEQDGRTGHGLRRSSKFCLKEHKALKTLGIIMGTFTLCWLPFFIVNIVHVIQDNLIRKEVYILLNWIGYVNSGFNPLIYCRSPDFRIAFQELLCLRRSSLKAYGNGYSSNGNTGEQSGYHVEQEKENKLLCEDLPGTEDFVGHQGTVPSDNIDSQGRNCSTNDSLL
The target in experiment [11] is AP-2 complex subunit beta (Homo sapiens) (UniProt P63010). In words: beta-arrestin/AP2 interaction blockers – biochemical, validation set, GST-AP2 beads, flow cytometry, pilot screen (AID 504541;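 active means inhibition above 54%, about 3 SD of non-fluorescent compounds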;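 further: AP2 carries R879A mutation and is captured from E. coli lysate; bead-bound FITC arrestin peptide fluorescence measuring arrestin peptide binding to AP2; 0% = DMSO wells and 100% = excess unlabeled arrestin peptide control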). The settings on record: FITC arrestin peptide, at 10 µM, stronger effect = higher value, AP2 beta2 appendage fragment, R879A mutant.
Sequence of AP-2 complex subunit beta (Homo sapiens) (P63010 whole entry, looked up, the tested form may be a part, one chain of several): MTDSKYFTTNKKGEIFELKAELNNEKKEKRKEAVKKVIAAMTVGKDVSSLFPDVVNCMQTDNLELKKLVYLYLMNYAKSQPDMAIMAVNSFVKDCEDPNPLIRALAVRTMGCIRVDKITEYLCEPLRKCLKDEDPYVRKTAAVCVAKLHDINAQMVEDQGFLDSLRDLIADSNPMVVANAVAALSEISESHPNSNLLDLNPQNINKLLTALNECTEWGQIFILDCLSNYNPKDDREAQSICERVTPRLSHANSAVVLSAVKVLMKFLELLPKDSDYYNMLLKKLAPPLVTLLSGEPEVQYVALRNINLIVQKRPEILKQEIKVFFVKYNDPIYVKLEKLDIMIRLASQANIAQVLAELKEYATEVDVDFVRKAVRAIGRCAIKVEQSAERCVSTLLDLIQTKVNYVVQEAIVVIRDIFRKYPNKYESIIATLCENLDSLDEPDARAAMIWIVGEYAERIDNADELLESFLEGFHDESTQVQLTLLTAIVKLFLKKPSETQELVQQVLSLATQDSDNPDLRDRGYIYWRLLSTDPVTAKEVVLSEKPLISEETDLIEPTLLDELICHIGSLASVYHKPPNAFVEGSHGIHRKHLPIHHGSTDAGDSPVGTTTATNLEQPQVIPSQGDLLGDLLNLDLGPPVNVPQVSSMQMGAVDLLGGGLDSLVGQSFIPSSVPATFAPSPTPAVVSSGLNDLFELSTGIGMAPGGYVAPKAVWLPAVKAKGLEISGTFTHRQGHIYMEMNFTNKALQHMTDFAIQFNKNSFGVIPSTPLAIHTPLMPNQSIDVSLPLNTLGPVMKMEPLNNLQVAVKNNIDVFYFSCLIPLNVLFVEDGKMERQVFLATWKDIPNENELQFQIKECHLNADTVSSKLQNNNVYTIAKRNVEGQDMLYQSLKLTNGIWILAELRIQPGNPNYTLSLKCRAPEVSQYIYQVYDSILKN
The nature of experiment [12]: cytosolic pH regulators acting via V-ATPase – S. cerevisiae, pHLuorin, HTS validation (AID 504600; in the data active means response above about 15%;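 further: plate controls were DMSO for no effect and reference compound for full effect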). The settings on record: V-ATPase proton transport, at 10 µM, stronger effect = higher value.
The subject of experiment [13] is anti-desmoglein-3 scFv antibody binding to human DSG3. In words: blockers of pathogenic pemphigus antibody–desmoglein-3 binding – biochemical, validation compound set, bead-based, flow cytometry, pilot screen (AID 588368;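 active means binding below the plate cutoff, the plate median minus 3 SD, with a reading above zero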;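 further: signal is the median channel fluorescence of bead-bound GFP antibody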). The settings on record: Protein G beads, DSG3-Fc, scFv-GFP binding, at 10 µM, stronger effect = lower value.
The nature of experiment [14]: Nile Red efflux blockade in pump-expressing yeast – validation compound set, multiplex, phenotypic, pilot screen (AID 588506;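 active means efflux inhibition above 0.42, the validation set average plus 4 SD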;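 further: Nile Red retained in cells so higher fluorescence means more efflux inhibition; 0 = negative control wells and 1 = enniatin B 25 µM full block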). The settings on record: S. cerevisiae pump-expressing triplex, Nile Red efflux flow cytometry; at 10 µM; stronger effect = higher value; the pumps come from Candida albicans.
In experiment [15] the target is ATP-binding cassette sub-family B member 6 (Homo sapiens) (UniProt Q9NP58). In words: blockers of ABCB6-driven porphyrin uptake – K562-ABCB6 cells, flow cytometry, validation set, pilot screen (AID 588550;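 active means inhibition above the screen-wide mean plus 3 SD, about 51%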;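 further: 0% = DMSO wells and 100% = benzethonium chloride 70 µM positive control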). The conditions noted are these: K562-ABCB6 porphyrin accumulation, 1 h, at 10 µM, stronger effect = higher value.
Sequence of ATP-binding cassette sub-family B member 6 (Homo sapiens) (Q9NP58 whole entry, looked up): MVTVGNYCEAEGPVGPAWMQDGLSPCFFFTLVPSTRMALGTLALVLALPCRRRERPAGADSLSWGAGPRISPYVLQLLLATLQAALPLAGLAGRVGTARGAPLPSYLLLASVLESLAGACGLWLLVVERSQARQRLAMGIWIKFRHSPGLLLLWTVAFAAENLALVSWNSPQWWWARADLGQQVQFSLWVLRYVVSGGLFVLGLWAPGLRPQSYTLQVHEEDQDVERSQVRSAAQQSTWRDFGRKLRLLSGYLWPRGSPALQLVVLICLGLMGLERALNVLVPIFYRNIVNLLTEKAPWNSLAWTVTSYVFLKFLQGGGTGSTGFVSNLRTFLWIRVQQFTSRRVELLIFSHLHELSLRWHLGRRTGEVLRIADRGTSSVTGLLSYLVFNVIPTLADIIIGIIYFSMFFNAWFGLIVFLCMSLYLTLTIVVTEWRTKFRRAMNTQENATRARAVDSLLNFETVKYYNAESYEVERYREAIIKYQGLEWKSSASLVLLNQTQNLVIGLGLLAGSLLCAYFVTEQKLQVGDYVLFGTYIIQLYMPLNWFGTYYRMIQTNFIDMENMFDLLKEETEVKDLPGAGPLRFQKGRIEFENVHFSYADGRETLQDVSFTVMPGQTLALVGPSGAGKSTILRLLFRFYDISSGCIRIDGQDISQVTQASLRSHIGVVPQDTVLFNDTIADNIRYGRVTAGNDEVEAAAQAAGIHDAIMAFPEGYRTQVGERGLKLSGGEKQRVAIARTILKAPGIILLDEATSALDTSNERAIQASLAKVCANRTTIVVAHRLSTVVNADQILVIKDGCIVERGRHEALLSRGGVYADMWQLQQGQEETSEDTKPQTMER
Experiment [16] in a line: AML differentiation inducers, ER-HoxA9 marrow cells – cell-based, GFP/MAC1 double positive, flow cytometry, validation set, primary screen (AID 588685;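 active means differentiation response of at least 50%, scaled between solvent and reference control, from cells with both markers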;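 further: compound exposure lasts four days before antibody staining and flow analysis; 0% = DMSO wells and 100% = 5 µM fulvestrant positive control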). The conditions noted are these: stronger effect = higher value, normalized: vehicle 0, fulvestrant 100.

Results filed as inconclusive are left out. The source made the active and inactive calls.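 How the source made its calls, unless noted: active means percent response above a set limit, the screen-wide mean plus 3 SD (cut at about 130% in these data); inactive means the rest.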

Sequence of Beta-adrenergic receptor kinase 1 (Homo sapiens) (P25098 whole entry, looked up): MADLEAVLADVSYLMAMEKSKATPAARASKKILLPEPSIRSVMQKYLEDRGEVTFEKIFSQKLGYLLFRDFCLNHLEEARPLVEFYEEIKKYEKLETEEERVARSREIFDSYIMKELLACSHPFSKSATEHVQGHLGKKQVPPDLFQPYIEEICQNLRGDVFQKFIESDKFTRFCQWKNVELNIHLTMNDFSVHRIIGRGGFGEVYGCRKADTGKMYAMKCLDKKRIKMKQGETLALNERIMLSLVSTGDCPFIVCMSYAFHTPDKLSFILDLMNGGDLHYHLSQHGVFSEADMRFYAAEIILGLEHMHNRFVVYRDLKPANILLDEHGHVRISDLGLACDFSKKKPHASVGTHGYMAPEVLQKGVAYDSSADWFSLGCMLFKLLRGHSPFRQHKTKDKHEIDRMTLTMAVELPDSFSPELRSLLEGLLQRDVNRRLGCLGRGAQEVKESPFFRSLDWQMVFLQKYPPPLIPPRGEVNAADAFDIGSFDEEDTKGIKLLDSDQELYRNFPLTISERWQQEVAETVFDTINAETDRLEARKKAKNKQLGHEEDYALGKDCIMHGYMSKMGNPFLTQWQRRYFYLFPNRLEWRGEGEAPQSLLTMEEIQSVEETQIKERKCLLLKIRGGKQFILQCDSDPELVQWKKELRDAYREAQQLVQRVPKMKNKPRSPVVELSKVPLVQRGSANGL
Sequence of Integrin beta-1 (Homo sapiens) + Integrin alpha-4 (Homo sapiens) (P05556 whole entry, looked up): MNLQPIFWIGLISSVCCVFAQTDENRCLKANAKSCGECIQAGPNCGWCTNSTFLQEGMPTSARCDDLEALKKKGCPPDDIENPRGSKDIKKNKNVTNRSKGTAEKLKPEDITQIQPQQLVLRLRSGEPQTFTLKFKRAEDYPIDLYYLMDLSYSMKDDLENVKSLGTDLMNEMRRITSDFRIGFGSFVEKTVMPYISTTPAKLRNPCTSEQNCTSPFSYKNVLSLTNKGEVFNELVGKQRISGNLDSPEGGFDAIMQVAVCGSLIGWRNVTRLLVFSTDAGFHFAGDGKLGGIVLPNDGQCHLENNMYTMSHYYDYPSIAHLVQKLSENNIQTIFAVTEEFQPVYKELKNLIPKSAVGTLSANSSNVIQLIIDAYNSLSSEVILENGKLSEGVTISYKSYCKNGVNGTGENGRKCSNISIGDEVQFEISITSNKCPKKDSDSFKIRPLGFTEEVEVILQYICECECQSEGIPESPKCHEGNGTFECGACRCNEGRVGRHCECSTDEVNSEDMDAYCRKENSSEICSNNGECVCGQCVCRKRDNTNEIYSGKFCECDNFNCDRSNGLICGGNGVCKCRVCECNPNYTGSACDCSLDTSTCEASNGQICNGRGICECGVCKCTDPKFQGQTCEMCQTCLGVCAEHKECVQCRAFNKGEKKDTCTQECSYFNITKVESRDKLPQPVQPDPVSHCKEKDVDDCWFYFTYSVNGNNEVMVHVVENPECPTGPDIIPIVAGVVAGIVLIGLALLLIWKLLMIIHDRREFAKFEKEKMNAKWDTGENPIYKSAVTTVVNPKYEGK
Sequence of Integrin beta-1 (Homo sapiens) + Integrin alpha-4 (Homo sapiens) (P13612 whole entry, looked up): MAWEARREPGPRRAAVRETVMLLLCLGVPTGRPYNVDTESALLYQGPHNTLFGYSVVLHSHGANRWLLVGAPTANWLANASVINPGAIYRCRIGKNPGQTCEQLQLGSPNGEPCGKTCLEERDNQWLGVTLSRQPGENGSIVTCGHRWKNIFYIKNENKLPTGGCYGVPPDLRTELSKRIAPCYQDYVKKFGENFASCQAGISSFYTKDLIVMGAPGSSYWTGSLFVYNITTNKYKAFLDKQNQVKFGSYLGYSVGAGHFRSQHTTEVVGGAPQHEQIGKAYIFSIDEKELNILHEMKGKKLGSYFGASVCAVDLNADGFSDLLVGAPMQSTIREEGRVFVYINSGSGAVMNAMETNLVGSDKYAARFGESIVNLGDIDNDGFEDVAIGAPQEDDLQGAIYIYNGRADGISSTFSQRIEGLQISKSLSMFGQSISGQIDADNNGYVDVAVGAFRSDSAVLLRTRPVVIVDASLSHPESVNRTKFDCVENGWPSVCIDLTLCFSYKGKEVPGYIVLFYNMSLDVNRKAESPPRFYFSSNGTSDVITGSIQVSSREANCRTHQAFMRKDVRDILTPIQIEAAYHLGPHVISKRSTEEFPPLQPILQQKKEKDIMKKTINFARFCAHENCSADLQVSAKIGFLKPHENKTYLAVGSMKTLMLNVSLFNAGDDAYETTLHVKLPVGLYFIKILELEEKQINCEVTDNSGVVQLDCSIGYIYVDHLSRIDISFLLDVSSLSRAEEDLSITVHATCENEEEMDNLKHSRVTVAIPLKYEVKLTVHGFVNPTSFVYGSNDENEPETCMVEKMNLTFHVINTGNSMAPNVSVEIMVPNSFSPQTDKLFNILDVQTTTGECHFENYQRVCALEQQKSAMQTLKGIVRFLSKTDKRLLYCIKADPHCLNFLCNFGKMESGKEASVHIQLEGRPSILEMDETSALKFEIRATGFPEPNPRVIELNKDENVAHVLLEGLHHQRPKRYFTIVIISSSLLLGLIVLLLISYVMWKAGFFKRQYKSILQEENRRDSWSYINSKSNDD

Broadly, the inhibition is the drop in the measured response relative to a control, in per cent. On to `OCCOCCN1CCN(C(c2ccccc2)c2ccc(Cl)cc2)CC1` (stereo not drawn), for which the percent of DMSO control GFP in [1] was 90.4% (inactive). The values for the GFP response vs DMSO in experiment [2] and in [4] were 114% (inactive) and 77% (inactive), respectively. Besides, the percent response of DMSO control in [3] was 95.2% (inactive). Moreover, the GFP response, % of DMSO in [5] was 93.8% (inactive). Further, in experiment [6], the double positive events came out at 66.8%. In [6], the vesicle binding response was 218% (inactive). For the same compound, the inhibition was -0.33% (inactive) in experiment [7], 0.96% (inactive) in [11] and 12% (inactive) in [15]. For the same compound, the superoxide response (% of plate) in [8] was 95% (inactive). Besides, the aptamer binding inhibition in [9] was 1% (inactive). For the same compound, the results for the response in [10] and in experiment [12] were 3.36% (inactive) and 1.14% (inactive), respectively. In addition, the binding (% of control) in experiment [13] is 110% (inactive). Further, the efflux inhibition (fraction of control) in [14] was -0.38 (inactive). The differentiation response in [16] is -1.64% (inactive).
As to `COc1ccc2oc(=O)c(C(=O)Nc3ccccc3-c3ccccc3)cc2c1`, the percent of DMSO control GFP in experiment [1] was 101% (inactive). Also, the GFP response vs DMSO in experiment [2] is 104% (inactive); in experiment [4], 97.1% (inactive). Moreover, in experiment [3], the percent response of DMSO control is 99% (inactive). Besides, in experiment [5], the GFP response, % of DMSO was 113% (inactive). The compound further gave a double positive events in experiment [6] of 64.5%. In addition, in [6], the vesicle binding response is 167% (inactive). Besides, the inhibition in experiment [7] is 2.29% (inactive); in [11], 85% (active); in experiment [15], 6% (inactive). Moreover, the superoxide response (% of plate) in [8] is 94.6% (inactive). The aptamer binding inhibition in [9] was 4% (inactive). The figures for the response in experiment [10] and in [12] were 13.6% (inactive) and -7.05% (inactive), respectively. Moreover, in [13], the binding (% of control) was 97.4% (inactive). In addition, the efflux inhibition (fraction of control) in [14] is 0 (inactive). For the same compound, the differentiation response in experiment [16] was -8.93% (inactive).
For `COc1ccc(S(=O)(=O)NCc2ccco2)c2ccccc12`, the percent of DMSO control GFP in [1] is 100% (inactive). In addition, the GFP response vs DMSO in [2] was 104% (inactive); in [4], 114% (inactive). In addition, the percent response of DMSO control in [3] was 88.2% (inactive). Also, the GFP response, % of DMSO in [5] is 87% (inactive). Moreover, the double positive events in experiment [6] is 62.3%. The vesicle binding response in [6] was 175% (inactive). The results for the inhibition in [7], in [11] and in [15] were 7.76% (inactive), -4.99% (inactive) and 7% (inactive), respectively. Further, the superoxide response (% of plate) in experiment [8] was 89.3% (inactive). In experiment [9], the aptamer binding inhibition was 3% (inactive). Besides, the response in experiment [10] was -3.81% (inactive); in experiment [12], 1.41% (inactive). The binding (% of control) in experiment [13] was 96.3% (inactive). For the same compound, in experiment [14], the efflux inhibition (fraction of control) was -0.13 (inactive). The differentiation response in experiment [16] is 2.4% (inactive).
Turning to `c1ccc(Cn2ncc3c(Nc4ccccc4)ncnc32)cc1`, the percent of DMSO control GFP in [1] is 96.7% (inactive). For the same compound, the GFP response vs DMSO in [2] is 106% (inactive); in experiment [4], 117% (inactive). Besides, the percent response of DMSO control in experiment [3] is 103% (inactive). In addition, the GFP response, % of DMSO in experiment [5] was 107% (inactive). Moreover, the double positive events in experiment [6] came to 63.6%. Further, the vesicle binding response in experiment [6] was 244% (inactive). Besides, the inhibition in experiment [7] was 9.95% (inactive); in [11], 9.49% (inactive); in experiment [15], 2% (inactive). In addition, in [8], the superoxide response (% of plate) is 121% (inactive). Moreover, the aptamer binding inhibition in [9] is -1% (inactive). Further, the response in [10] was -42.2% (inactive); in experiment [12] it was 3.17% (inactive). Besides, the binding (% of control) in [13] was 101% (inactive). Besides, the efflux inhibition (fraction of control) in [14] is 0.08 (inactive). The differentiation response in [16] is -8.93% (inactive).
